Compound activity (PubChem BioAssay)
This is a sample that favours compounds with a hit; in the whole collection about 2.1% have one here.
NSD2 HMT inh: NSD2 histone methyltransferase inhibitors, primary screen, biochemical, AlphaScreen, single concentration, set 2; Histone-lysine N-methyltransferase NSD2 (Homo sapiens), O96028; NSD2 peptide methylation, 120 min; inhibition, % at 12.5 µM; 310,000 tested, 0.54% active; in the data active = inhibition above about 50%
ARNT TACC3 PPI: disruptors of ARNT/TACC3 protein interaction, primary screen, biochemical, AlphaScreen, single concentration | AlphaScreen His-ARNT PAS-B/GST-TACC3 binding, luminescence; TACC3 fragment carries E629A point mutation | Transforming acidic coiled-coil-containing protein 3 (Homo sapiens), Q9Y6A5 | inhibition, % at 9.99 µM | 390,000 tested, 0.66% active;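 active = mean inhibition of replicates at least 50% and at least half of replicates each reaching 50%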;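 note: 0% = complete ARNT plus TACC3 wells and 100% = ARNT alone without TACC3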
PfHsp90 set2: growth inhibition of PfHsp90-expressing yeast, primary screen, antimalarial PfHsp90 inhibitor project, S. cerevisiae, BacTiter-Glo luminescence, single point, set 2; BacTiter-Glo ATP, 48 h; yeast lacking PDR1 and PDR3 efflux regulators; inhibition, % at 9.4 µM; 310,000 tested, 0.32% active; AID 504621, 2011;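 active = every replicate shows inhibition above about 80%, whatever the replicate mean, limit read from the data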;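 note: 0% = DMSO neutral controls and 100% = 20 µM radicicol positive controls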
SIRT5 block: SIRT5 desuccinylase inhibitors, primary screen, biochemical, fluorescence imaging, single point, set 5; NAD-dependent protein deacylase sirtuin-5, mitochondrial (Homo sapiens), Q9NXA8; Purified SirT5, succinyl-peptide AMC, trypsin-coupled fluorescence; inhibition, % at 15 µM; 330,000 tested, 1.1% active; in the data active = inhibition above about 15%
Target sequence (Q9NXA8 whole entry, looked up): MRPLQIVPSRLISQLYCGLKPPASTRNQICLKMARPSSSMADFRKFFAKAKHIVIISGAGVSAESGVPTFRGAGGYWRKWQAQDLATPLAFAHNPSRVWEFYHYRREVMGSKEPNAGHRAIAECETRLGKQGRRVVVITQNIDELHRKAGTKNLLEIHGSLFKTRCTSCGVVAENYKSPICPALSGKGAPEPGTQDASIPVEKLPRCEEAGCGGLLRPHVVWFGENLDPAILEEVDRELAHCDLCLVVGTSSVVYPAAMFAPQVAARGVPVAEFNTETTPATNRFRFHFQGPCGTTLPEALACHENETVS
Casp6 inh: human caspase-6 inhibitors, primary screen, biochemical, VEID-R110 fluorescence, single point, set 2. P55212. purified caspase-6, Z-VEID-R110 cleavage fluorescence. inhibition, % at 12.5 µM. 350,000 tested, 0.53% active. AID 686996, 2013;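 active = mean inhibition across replicates at least about 35%, with every replicate also reaching that limit, limit read from the data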;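 note: 0% = median of neutral control wells and 100% = no fluorescence left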
Target sequence (P55212 24-179 limits assumed): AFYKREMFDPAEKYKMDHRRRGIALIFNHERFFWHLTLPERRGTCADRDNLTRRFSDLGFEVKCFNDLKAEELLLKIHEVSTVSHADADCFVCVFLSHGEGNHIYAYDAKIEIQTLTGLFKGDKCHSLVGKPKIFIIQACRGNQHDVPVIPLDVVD
Target sequence (P55212 194-293 limits assumed): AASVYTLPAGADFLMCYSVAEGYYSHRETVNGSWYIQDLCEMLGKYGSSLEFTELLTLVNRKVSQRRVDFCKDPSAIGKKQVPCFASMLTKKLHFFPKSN
* = called active by the depositor; . = not tested or not shown; ! = not confirmed by another sample.

SMILES	NSD2 HMT inh	ARNT TACC3 PPI	PfHsp90 set2	SIRT5 block	Casp6 inh
c1ccc(-c2cncnc2)cc1	.	20	1	25*	-1
Cn1c(=O)cc(SCC(=O)N2CCN(C3CCCCC3)CC2)c2ccccc21	.	29	7	17*	-5
O=C(O)c1cccc(Cn2c(Cl)c(/C=N/NC(=O)c3cc4ccccc4cc3O)sc2=O)c1	34	16	-22	24*	42*
O=[N+]([O-])c1ccc(O)c(/C=N/Nc2ccc(Cl)nn2)c1	-2	58*	13	.	.
CCC(=O)N1C[C@@H](C)[C@@H](OC)CN(C)C(=O)c2cc(NC(=O)CC(F)(F)F)ccc2OC[C@@H]1C	.	.	.	21*	13
O=C(N/N=C/c1ccc([N+](=O)[O-])o1)c1sc2ccccc2c1Cl	.	10	104*	-3	0
C/C(=N/Nc1ccc(C(=O)O)cc1)c1ccc2c(c1)Nc1ccccc1S2	1	21	-5	24*	12
CCCN1[C@@H]2c3ccc(-c4cccc(F)c4)c(=O)n3C[C@H]1[C@H](CO)[C@H]2C(=O)NCC	.	0	.	-9	-1
CC(C)CC(=O)Nc1ccc(-c2nc3ccccc3c(=O)[nH]2)cc1	-1	4	-31	16*	-3
CC(=O)c1cccc(NC(=O)CCS(=O)(=O)c2ccc(Br)s2)c1	-12	-9	0	19*	1
O=C(O)c1ccc(C2(c3ccc(C(=O)O)cc3)OC(=O)c3ccccc32)cc1	-2	-6	-2	-2	-1
COc1ccc(NC(=O)N(C)C[C@H]2OCCCC[C@@H](C)Oc3ccc(NS(=O)(=O)c4cccs4)cc3C(=O)N([C@@H](C)CO)C[C@H]2C)cc1	.	.	.	0	0
O=C(NC1CCCCC1)N1CC(=O)N2[C@H](CO)[C@@H](c3ccc(-c4ccccc4)cc3)[C@H]2C1	.	.	.	0	2
C[C@H]1CCCCO[C@H](CN(C)Cc2ccc3c(c2)OCO3)[C@@H](C)CN([C@@H](C)CO)C(=O)c2cc(NC(=O)Nc3ccc(C(F)(F)F)cc3)ccc2O1	.	57*	.	1	0
O=C1/C(=C/C=C/c2ccco2)SC(=S)N1NS(=O)(=O)c1ccccc1	119*	.	-1	43*	79*
CCn1c2ccccc2c2cc(N)ccc21	-6	-9	15	.	.
COc1ccc(NC(=O)Nc2ccc3c(c2)C(=O)N([C@@H](C)CO)C[C@H](C)[C@@H](CN(C)Cc2ccccc2)OCCCC[C@H](C)O3)cc1	.	3	.	20*	-4
CN(C)CC(=O)N[C@@H]1CC[C@@H](CCn2cc(CN(C)C)nn2)O[C@@H]1CO	.	-35	.	-1	1
CCCNC(=O)Nc1ccc2c(c1)OC[C@H](C)N(S(C)(=O)=O)C[C@@H](C)[C@@H](OC)CN(C)C2=O	.	.	.	15*	-10
C[C@@H]1CN([C@@H](C)CO)C(=O)CCCn2nncc2CO[C@H]1CN(C)C(=O)C1CCCCC1	.	-2	.	29*!	2
C[C@@H]1CN([C@@H](C)CO)S(=O)(=O)c2ccc(C3=CCCCC3)cc2O[C@@H]1CN(C)S(=O)(=O)c1ccc(F)cc1	.	0	.	22*	1
CC(C)NC(=O)Nc1ccc2c(c1)C(=O)N([C@@H](C)CO)C[C@@H](C)[C@@H](CN(C)C(=O)Nc1cccc3ccccc13)O2	.	3	.	-1	46*
O=C(N/N=C/C=C\c1ccco1)c1ccccn1	-3	68*	-5	4	37*
N#Cc1cccc(-c2ccc([C@H]3[C@H](CO)N4CCCCN(C(=O)Nc5ccc(F)cc5)C[C@@H]34)cc2)c1	.	8	.	-8	-4
O=C(C[C@@H]1CC[C@@H]2[C@H](COC[C@H](O)CN2Cc2cc(F)cc(F)c2)O1)NCc1cccc(F)c1	.	7	.	3	-1
SMILES	NSD2 HMT inh	ARNT TACC3 PPI	PfHsp90 set2	SIRT5 block	Casp6 inh
COc1ccc(O)c(/C=N/NC(=S)Nc2cccc(S(=O)(=O)N(C)C)c2)c1	-15	65*	-12	.	.
CCOc1ccc(N=Nc2ccc(O)c3ncccc23)cc1	0	5	39	-4	3
COCCn1nnnc1C(c1cc2cc(OC)ccc2[nH]c1=O)N1CCC(Cc2ccccc2)CC1 (centres undefined)	0	0	-15	17*	0
NCC[C@H]1CC[C@H](NC(=O)C2CC2)[C@H](CO)O1	.	.	.	1	0
Cc1ccccc1S(=O)(=O)Cc1ccc(C(=O)NCCc2ccccc2)o1	35	-9	4	-1	3
C[C@@H]1CN([C@H](C)CO)C(=O)c2ccccc2-c2ccccc2CO[C@@H]1CN(C)S(=O)(=O)c1cccc(C#N)c1	.	12	.	5	-3
COc1ccccc1CNS(=O)(=O)c1cccs1	-4	0	25	89*	4
O=C(O)c1ccccc1Nc1ccccc1C(=O)O	2	38	0	1	1
CN(CC(=O)N1CCCCC1)S(=O)(=O)c1cccc2nsnc12	-3	.	-2	-3	-2
O=C(O)c1ccccc1OCCOc1ccccc1C(=O)O	9	50*	-7	.	.
Oc1ccc(/C=N/Nc2ccnc3cc(Cl)ccc23)cc1O	3	14	-6	.	47*
COc1cccc(CN2[C@H](CO)[C@H](c3ccccc3)C23CN(C(=O)C2CCCC2)C3)c1	.	.	.	2	0
COc1nc(N2CCOCC2)nc(-n2cccc2)n1	2	-1	13	23*	-4
COc1ccc2oc(C(=O)N3CCN(c4ncccn4)CC3)c(C)c2c1	2	-1	-40	0	36*
C[C@@H]1CCCCO[C@H](CN(C)Cc2ccc(C(F)(F)F)cc2)[C@H](C)CN([C@H](C)CO)C(=O)c2cc(NS(=O)(=O)c3ccccc3)ccc2O1	.	26	.	-4	0
Cc1ccc(C(C)C)c(OCCOCCN2CCNCC2)c1	0	.	.	1	-47
O=C(O)c1[nH]c2ccccc2c1C(c1ccccc1)c1c(C(=O)O)[nH]c2ccccc12	7	-2	12	2	2
COc1ccc(/C=N/Nc2nc(C(=O)O)cs2)cc1	5	45*	-5	11	34
CN(CCC#N)C(=O)COC(=O)/C=C/c1cccs1	1	8	-2	0	1
CN(C)CCn1c(NCc2ccc3c(c2)OCO3)nc2ccccc21	4	-1	-7	31*	-2
COc1nc(C)c2cc(C)oc2n1	-2	-7	-28	-4	51*
Cn1c(=O)n(C)c2cc(NS(=O)(=O)c3ccc(Br)s3)ccc21	-1	.	-1	-5	-4
Cc1ccc(S(=O)(=O)Nc2ccc3c(c2)C(=O)N([C@H](C)CO)C[C@@H](C)[C@H](CN(C)Cc2ccc(C(F)(F)F)cc2)OCCCC[C@H](C)O3)cc1	.	7	.	13	8
CC(=NNc1nc2ccccc2s1)c1ccncn1	6	70*	-19	-3	-2
C/C=C/C=C/C(=O)Nc1nccs1	10	1	23	-1	7
CC(=O)NC(c1cccc([N+](=O)[O-])c1)c1ccc2cccnc2c1O (centres undefined)	0	21	33	-4	4
